According to the supplement of paper PMC10515830:
Counter-ions that a name gives are not always drawn.

Legend:
Conditions in all cases: 10 µM; exposure time 6 h
[1] = system: Danio rerio larvae (5 dpf); assay: difference in excitability vs DMSO (percentage points); higher = more excitable than DMSO
In short: (§1)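 Wild-type 5 dpf zebrafish larvae in 96-well plates were given 100 µL egg water containing library compound at 10 µM final for 6 h. After 3 h of exposure, plates at 28.5 ℃ were photographed every 6 s during a 3-h programme of moving lines and 100 ms, 400Hz tones. Z-LaP Tracker (a DeepLabCut model) quantified each behaviour, averaged over 48 larvae per compound. Values are the compound mean minus the DMSO-vehicle control, in percentage points.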

[2] = system: Danio rerio larvae (5 dpf); assay: difference in startle response vs DMSO (percentage points); higher = stronger startle than DMSO
In short: as §1

[3] = system: Danio rerio larvae (5 dpf); assay: difference in activity during first hour vs DMSO (percentage points); higher = more activity than DMSO
In short: as §1

[4] = system: Danio rerio larvae (5 dpf); assay: difference in habituation to acoustic stimuli vs DMSO (percentage points); higher = more habituation than DMSO
In short: as §1

[5] = system: Danio rerio larvae (5 dpf); assay: difference in combined optomotor response to red, green and blue moving lines vs DMSO (percentage points); higher = stronger optomotor response than DMSO
In short: as §1

CCC(=O)O[C@]1(C(=O)CCl)[C@@H](C)C[C@H]2[C@@H]3CCC4=CC(=O)C=C[C@]4(C)[C@@]3(F)[C@@H](O)C[C@@]21C [Clobetasol Propionate]
difference in excitability [1]: 2.04 | difference in startle response [2]: -8.98 | difference in activity during first hour [3]: 19.3 | difference in habituation to acoustic stimuli [4]: 0.438 | difference [5]: 4.92

CNCC(=O)OCc1cccnc1N(C)C(=O)OC(C)[n+]1cnn(C[C@](O)(c2cc(F)ccc2F)[C@@H](C)c2nc(-c3ccc(C#N)cc3)cs2)c1 (stereo not given in full) [Isavuconazonium (sulfate)]
difference in excitability [1]: 28.4 | difference in startle response [2]: 4.1 | difference in activity during first hour [3]: -13.1 | difference in habituation to acoustic stimuli [4]: -2.82 | difference [5]: -5.6

C[C@]12CCC(=O)C=C1CC[C@@H]1[C@@H]2[C@@H](O)C[C@@]2(C)[C@H]1CC[C@]2(O)C(=O)CO [Hydrocortisone]
difference in excitability [1]: 1.87 | difference in startle response [2]: 0.52 | difference in activity during first hour [3]: 14.7 | difference in habituation to acoustic stimuli [4]: 1.82 | difference [5]: 9.96

Cc1nnc(SCC2=C(C(=O)O)N3C(=O)[C@@H](NC(=O)Cn4cnnn4)[C@H]3SC2)s1 [Cefazolin (sodium salt)]
difference in excitability [1]: 9.87 | difference in startle response [2]: -2.79 | difference in activity during first hour [3]: 7.43 | difference in habituation to acoustic stimuli [4]: -0.463 | difference [5]: 5.77

CC(C)NCC(O)COc1ccc(CCOCC2CC2)cc1 (stereo not given) [Betaxolol (hydrochloride)]
difference in excitability [1]: 2.57 | difference in startle response [2]: 2.31 | difference in activity during first hour [3]: 11.4 | difference in habituation to acoustic stimuli [4]: -2.52 | difference [5]: 6.22

CC#CCC(C)[C@H](O)/C=C/[C@@H]1[C@H]2C/C(=C/CCCC(=O)O)C[C@H]2C[C@H]1O (stereo not given in full) [Iloprost]
difference in excitability [1]: -3.4 | difference in startle response [2]: -1.91 | difference in activity during first hour [3]: 1.64 | difference in habituation to acoustic stimuli [4]: -1.61 | difference [5]: 1.64

CC(C)CN(C[C@@H](O)[C@H](Cc1ccccc1)NC(=O)O[C@H]1CO[C@H]2OCC[C@H]21)S(=O)(=O)c1ccc(N)cc1 [Darunavir]
difference in excitability [1]: -1.86 | difference in startle response [2]: 0.437 | difference in activity during first hour [3]: 0.73 | difference in habituation to acoustic stimuli [4]: 2.66 | difference [5]: 5.61

CC(C)Cn1cnc2c(N)nc3ccccc3c21 [Imiquimod]
difference in excitability [1]: -4.08 | difference in startle response [2]: 8.27 | difference in activity during first hour [3]: -15 | difference in habituation to acoustic stimuli [4]: -2.3 | difference [5]: -3.49

CN(C)CCC(c1ccc(Br)cc1)c1ccccn1 (stereo not given) [Brompheniramine (maleate)]
difference in excitability [1]: 4.19 | difference in startle response [2]: -2.92 | difference in activity during first hour [3]: -11.7 | difference in habituation to acoustic stimuli [4]: -3.69 | difference [5]: 7.28

O=c1[nH]c(=O)n([C@H]2C[C@H](O)[C@@H](CO)O2)cc1F [Floxuridine]
difference in excitability [1]: 5.02 | difference in startle response [2]: -2.11 | difference in activity during first hour [3]: 5.28 | difference in habituation to acoustic stimuli [4]: -3.55 | difference [5]: 1.72

CC(=O)OCC(=O)[C@@]1(O)CC[C@H]2[C@@H]3CCC4=CC(=O)CC[C@]4(C)[C@@]3(F)[C@@H](O)C[C@@]21C [Fludrocortisone Acetate]
difference in excitability [1]: -4.21 | difference in startle response [2]: 4.97 | difference in activity during first hour [3]: -1.84 | difference in habituation to acoustic stimuli [4]: 0.633 | difference [5]: 1.96

N[C@@H](CC(=O)N1CCn2c(nnc2C(F)(F)F)C1)Cc1cc(F)c(F)cc1F [(-)-Sitagliptin (phosphate)]
difference in excitability [1]: 10.7 | difference in startle response [2]: -0.289 | difference in activity during first hour [3]: -10.7 | difference in habituation to acoustic stimuli [4]: -3.48 | difference [5]: -5.35

Cn1c(=O)c2[nH]cnc2n(C)c1=O [Aminophylline]
difference in excitability [1]: 4.39 | difference in startle response [2]: 0.67 | difference in activity during first hour [3]: 2.88 | difference in habituation to acoustic stimuli [4]: -3.14 | difference [5]: 8.05

OC(Cn1cncn1)(Cn1cncn1)c1ccc(F)cc1F [Fluconazole]
difference in excitability [1]: -1.01 | difference in startle response [2]: -5.1 | difference in activity during first hour [3]: -3.04 | difference in habituation to acoustic stimuli [4]: -5.58 | difference [5]: 3.09

CC(C)OC(=O)CCC/C=C\C[C@@H]1[C@@H](/C=C/[C@@H](O)COc2cccc(C(F)(F)F)c2)[C@H](O)C[C@@H]1O [Fluprostenol isopropyl ester]
difference in excitability [1]: 7.89 | difference in startle response [2]: -1.38 | difference in activity during first hour [3]: 5.82 | difference in habituation to acoustic stimuli [4]: 8.61 | difference [5]: 7.99

Cc1ccnc2c1NC(=O)c1cccnc1N2C1CC1 [Nevirapine]
difference in excitability [1]: 0.772 | difference in startle response [2]: 3.61 | difference in activity during first hour [3]: -2.89 | difference in habituation to acoustic stimuli [4]: -2.11 | difference [5]: -3.5

CCNC(=O)CCC/C=C\C[C@@H]1[C@@H](/C=C/[C@@H](O)CCc2ccccc2)[C@H](O)C[C@@H]1O [17-phenyl trinor Prostaglandin F2α ethyl amide]
difference in excitability [1]: 12.5 | difference in startle response [2]: -5.26 | difference in activity during first hour [3]: 14.8 | difference in habituation to acoustic stimuli [4]: -0.264 | difference [5]: 7.13

O=C(O[C@@H]1C[C@@H]2C[C@H]3C[C@H](C1)N2CC3=O)c1c[nH]c2ccccc12 [Dolasetron]
difference in excitability [1]: 10.9 | difference in startle response [2]: -3.55 | difference in activity during first hour [3]: 2.6 | difference in habituation to acoustic stimuli [4]: 7.35 | difference [5]: 6.71

CC(Oc1c(Cl)cccc1Cl)C1=NCCN1 (stereo not given) [Lofexidine (hydrochloride)]
difference in excitability [1]: 5.84 | difference in startle response [2]: 4.45 | difference in activity during first hour [3]: 2.08 | difference in habituation to acoustic stimuli [4]: 0.884 | difference [5]: 10.9

O=C1CN(/N=C/c2ccc(-c3ccc([N+](=O)[O-])cc3)o2)C(=O)N1 [Dantrolene (sodium salt)]
difference in excitability [1]: 9.39 | difference in startle response [2]: 1.23 | difference in activity during first hour [3]: -7.55 | difference in habituation to acoustic stimuli [4]: 0.0919 | difference [5]: 0.433

Cc1cn(-c2cc(NC(=O)c3ccc(C)c(Nc4nccc(-c5cccnc5)n4)c3)cc(C(F)(F)F)c2)cn1 [Nilotinib]
difference in excitability [1]: 28.8 | difference in startle response [2]: -3.62 | difference in activity during first hour [3]: -6.05 | difference in habituation to acoustic stimuli [4]: -1.02 | difference [5]: -2.49

NC1=NCC2c3ccccc3Cc3ccccc3N12 (stereo not given) [Epinastine (hydrochloride)]
difference in excitability [1]: 13 | difference in startle response [2]: -2.41 | difference in activity during first hour [3]: 14.1 | difference in habituation to acoustic stimuli [4]: 4.49 | difference [5]: 7.56
